PubChem BioAssay (NCI)
This is part of a sample that, as a whole, favours compounds with a hit. Of some 83,000 tested, about 20% had one in any assay.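 Assay: single dose, 48 h. Readout: percent growth (0 = no net growth; negative = cell death). Active: <10.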 Values without a mark were called inactive. The source made the active and inactive calls.

test system: HL-60(TB) leukemia; assay: NCI-60 one-dose screen, 48 h (100 = growth as untreated, 0 = no growth, -100 = all killed); settings: 10 µM unless noted

SMILES | growth
N#Cc1nc(-c2ccc(Cl)cc2)cc(-c2ccc(Nc3nc(N4CCCCC4)nc(N4CCCCC4)n3)cc2)c1N | 99.2%
CN=S(=O)(NC(=O)c1ccc(Cl)cc1Cl)c1ccc(Br)s1 (stereo not given) | 108%
c1nc(N2CCOCC2)c2[nH]ccc2n1 | 90.2%
Cl.Fc1c[c-]c(-c2ccccn2)c(F)c1.[Pt].c1ccc([PH+](C[PH+](c2ccccc2)c2ccccc2)c2ccccc2)cc1 | -33.7% (active)
N=C(N)N=Nc1ccc(NN=C(N)N)cc1 | 101%
COC(=O)C1OC1c1cc([N+](=O)[O-])ccc1OC (stereo not given) | 99.1%
C=C1CCC2C3(C)COC(C)(C)OC3CCC2(C)C1C/C=C1/C(=O)OCC1OC(C)=O (stereo not given) | -43.8% (active)
COc1ccccc1S(=O)(=O)Nc1ccc2c3c(cc(CCC(=O)NCCCCNc4cccc5c4C(=O)N(C4CCC(=O)NC4=O)C5=O)cc13)C(=O)N2C (stereo not given) | -1.81% (active)
COc1ccc(-c2nn(-c3cccc(Cl)c3)cc2-c2cc(-c3ccccc3)[nH]c(=O)c2C#N)cc1 | 111%
O=C1C(Cl)=C(NCCN2CCOCC2)C(=O)c2ncccc21 | -45.5% (active)
COC(=O)c1c2c(c(C)[n+]([O-])c1C)C(=O)C=C(NCc1ccc(Br)cc1)C2=O | -19.4% (active)
Clc1nc(Cl)c2ncn(CCOCCn3cnc4c(Cl)nc(Cl)nc43)c2n1 | -70.6% (active)
CCCCCCCCn1ccc2cc(NC(=O)Cn3cc(CN4CCN(CC)CC4)nn3)ccc21 | 63.9%
N#C/C(=C\c1ccc(Cl)cc1Cl)C(=O)Nc1ncc(Cc2ccc(Cl)c(Cl)c2)s1 | 98.8%
CC1CC(O)C2C3(C)CCCC2(COC3=O)C12CCC1(CCOC1=O)O2 (stereo not given) | 121%
Cc1cc(C)nc(SCC(=O)Nc2cccc(N=Cc3ccccc3O)c2)n1 | 96.6%
Cc1cc(O)ccc1C1=NN(c2ccc(S(C)(=O)=O)cc2)C(=O)CC1 | 52.6%
CC(C)C/C(=N\NC(=O)c1ccncc1)c1cc(Cl)ccc1O | -32.3% (active)
CCC1(C(C)C)NC(=O)NC1=O (stereo not given) | 100%
COc1cc(C2CC(=O)Nc3c2c(C)nn3-c2nc3ccccc3[nH]2)cc2c1OCC(=O)N2 (stereo not given) | 77.4%

SMILES | growth
COc1ccc(-c2nc3sc4c(c3c(=O)[nH]2)CCCCCC4)cc1 | 29%
CCN1/C(=C/C=C/C=C/c2sc3ccccc3[n+]2CC)Sc2ccccc21 | -58.4% (active)
COc1ccc(Cc2cc(-c3ccccc3C)n[nH]c2=O)cc1 | 92.4%
O=C(NNC(=O)c1cccc(Cl)c1)c1ccccc1 | 94.3%
C[C@]12CCC(=O)C=C1CC[C@H]1[C@@H]3C[C@@H](O)[C@](O)(C(=O)CO)[C@@]3(C)C[C@H](O)[C@@]12F | 98.1%
NC1=CC(=O)C(=O)c2ccccc21 | 39.2%
CCn1c(O)c(/C=N/NC(=O)C(C)c2ccc(CC(C)C)cc2)sc1=S (stereo not given) | -32.5% (active)
O=[N+]([O-])c1ccc2ncccc2c1Cl | 11.6%
Nc1nc(-c2cccnc2)nc2c1sc(=S)n2-c1ccccc1 | 99.3%
C[n+]1cc2cc3c(cc2c2ccccc21)OCO3 | 87.5%
COc1cc(C)c2sc3ccccc3c(=O)c2c1NCCN(C)C | 61.2%
CSCCC(NC(=O)c1ccccc1)C(=O)N/N=C1\S/C(=C/c2ccc(Cl)cc2)C(=O)N1C (stereo not given) | 51.6%
COc1ccc(S(=O)(=O)n2ccc(-c3ccc4c(c3)CCC(C)(C)O4)n2)cc1OC | 94.7%
N#Cc1cccc(NC(=O)c2cc(-c3ccc(F)cc3F)ccc2O)c1 | -19.1% (active)
COC1=CC(c2ccc[nH]2)=N/C1=C\c1[nH]c(C)c(C(=O)OC(C)C)c1C | 2.29% (active)
CSc1nc(NCCN2CCOCC2)c(C#N)c(-c2cccc([N+](=O)[O-])c2)n1 | 100%
COc1cccc(-c2nc3cc(NC(=O)c4ccc(Cl)c(C#N)c4)ccc3o2)c1 | 100%
CN(C)CCC(CCN(C)C)(C(=O)O)c1ccccc1 | 101%
Cc1ccc(NC(=O)C(Cl)Cl)cc1 | -48.8% (active)
COC(CCCl)c1ccc(Cl)cc1 (stereo not given) | 94.2%
